Each structure is given as a SMILES string.

Settings in all cases: concentration: 1 μM, replicates: in singlicate; n = 1
Test [1] concerns T1, RSK1(Kin.Dom.1-N-terminal).
T1 construct: gene RPS6KA1

Test [2] deals with T2, RSK1(Kin.Dom.2-C-terminal).
T2 construct: gene RPS6KA1

The subject of test [3] is T3, RSK2(Kin.Dom.1-N-terminal).
T3 construct: gene RPS6KA3

Test [4] concerns T4, RSK2(Kin.Dom.2-C-terminal).
T4 construct: gene RPS6KA3

Test [5] has as its system T5, RSK3(Kin.Dom.1-N-terminal).
T5 construct: gene RPS6KA2

Test [6] relates to T6, RSK3(Kin.Dom.2-C-terminal).
T6 construct: gene RPS6KA2

Test [7] has as its system T7, RSK4(Kin.Dom.1-N-terminal).
T7 construct: gene RPS6KA6

For test [8], the system named is T8, RSK4(Kin.Dom.2-C-terminal).
T8 construct: gene RPS6KA6

Another test relates to S6K1.
A further test relates to SBK1.
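Note: KINOMEscan kinase panel screen.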

With `COc1cc(OC)cc(-c2cc3cnc(N)nc3nc2NC(=O)NC(C)(C)C)c1`, the “%Inh” value in test [1] is 23%; in [2], 0%; in test [3], 0%; in test [4], 0%; in test [5], 0%; in test [6], 0%. The “%Inh” value (in test [7]; in test [8]; in the test with S6K1; in the test on SBK1) was 0% throughout.

On to `CCc1nc(-c2cccc(C)c2)c(-c2ccncc2)s1`, for which the “%Inh” value in test [1] is given as 0%; in test [2], 91.2%; in test [3], 0%; in [4], 0%; in test [5], 11%; in [6] it was 10%. In addition, the “%Inh” value is listed as 0% in test [7], 94.6% in [8], 0% with S6K1 and 0% with SBK1.

On to `Cc1nc(N(C)[C@H]2CN(C(=O)CC#N)CC[C@H]2C)c2cc[nH]c2n1`, for which the “%Inh” value is 12% in test [1]; 0% in test [2]; 0% in [3]; 0% in test [4]; 12% in [5]; 12% in test [6]. Also, the “%Inh” value worked out at 4% in [7], 4% in [8], 0% in the test on S6K1 and 0% with SBK1.

Turning to `Cc1cc(Nc2nc(-c3cccc(C)n3)nc3ccccc23)ccn1` [GW872411], the “%Inh” value in test [1] was found to be 23%; in [2] it was 0%; in [3], 24%; in [4], 0%; in test [5], 0%; in [6] it was 7%. Moreover, the “%Inh” value in [7] was found to be 0%; in [8], 0%; with S6K1, 7%; in the test with SBK1, 0%.

(Values after publication PMC5540273 (PLoS ONE, 2017).)
